We go through 21 molecules from PubChem BioAssay.

A short description of assay [1]: growth inhibition of DIPG glioma cells, dose response, cell-based, SU-DIPG-XVII, MIPE5.0, CellTiter-Glo, qHTS (AID 1347060).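 On AC50: cells exposed to compound for 48 hours before viability readout.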 The following applies: SU-DIPG-XVII viability, CellTiter-Glo ATP luminescence. In general terms: Cellular ATP, detected with luciferase, serves as a proxy for viable cell number.
The nature of assay [2]: growth inhibition of DIPG glioma cells, dose response, cell-based, SU-DIPG-XIII, MIPE5.0, CellTiter-Glo, qHTS (AID 1347064; cut-off not given, nearly all actives have AC50 up to about 23 µM;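 on AC50: cells exposed to compound for 48 hours before the viability read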). The conditions noted are these: SU-DIPG-XIII viability, CellTiter-Glo ATP luminescence.
The nature of assay [3]: viability loss in pontine glioma line – cell-based, SU-DIPG-XXV, MIPE5.0, CellTiter-Glo, qHTS, dose response (AID 1347065).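 Further: cells exposed to compound for 48 hours before ATP readout.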 The following applies: CellTiter-Glo ATP luminescence.
Assay [4] in a line: JHH-DIPG-1 glioma cell viability, MIPE5.0 library, CellTiter-Glo luminescence, qHTS (AID 1347067).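 Further: cells exposed to compound for 48 hours before readout.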 The following applies: JHH-DIPG-1 glioma viability, CellTiter-Glo ATP luminescence.
The nature of assay [5]: SU-DIPG-XXV glioma cell viability, MIPE5.0 library, qHTS (AID 1347068; cut-off not given, nearly all actives have IC50 up to about 30 µM;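 on IC50: cells exposed to compound for 48 hours before viability readout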). For orientation: qHTS replaces the single test concentration by a dilution series.

The structures appear in SMILES notation. Inconclusive results are not listed. Activity calls are given as the source filed them. Unless noted, cut-off not given; nearly all actives show AC50 up to about 26 µM.

Regarding `COc1c(Nc2ncc(Cl)c(N[C@H]3[C@H](C(N)=O)[C@@H]4C=C[C@@H]3C4)n2)ccc2c1CCC(N1CCOCC1)CC2` (stereo not given in full), the AC50 in assay [1] was 4.17 µM (active); in assay [2], 4.17 µM (active); in assay [3] it was 2.95 µM (active); in assay [4] it was 8.33 µM (active). Besides, the IC50 in assay [5] is 5.9 µM (active).

As for `CC[C@]12C=CCN3CC[C@@]4(c5cc([C@@]6(C(=O)OC)CC7C[C@@H](C(C)(F)F)CN(Cc8c6[nH]c6ccccc86)C7)c(OC)cc5N(C)[C@H]4[C@@](O)(C(=O)OC)[C@@H]1OC(C)=O)[C@@H]32` (stereo not given in full), the AC50 in assay [1] was 0.148 µM (active); in assay [2], 1.05 µM (active); in assay [3] it was 0.132 µM (active); in assay [4], 0.235 µM (active). Besides, the IC50 in assay [5] was 0.742 µM (active).

For the molecule `CC(C)(O)C1CCC(Nc2ccc3ncc(-c4cccc(C(F)(F)F)c4)n3n2)CC1` (stereo not given), the AC50 in assay [1] was 7.42 µM (active); in assay [2] it was 18.6 µM (active); in assay [3] it was 13.2 µM (active); in assay [4], 10.5 µM (active). Besides, the IC50 in assay [5] was 8.33 µM (active).

As for `O=C(O)CC(C(=O)O)n1c(O)c(C2=c3cc(Br)ccc3=NC2=O)sc1=S` (stereo not given), the molecule was classed as inactive in assay [1], in assay [2], in assay [3], in assay [4] and in assay [5].

As for `CC(=O)N[C@H]1CSSC[C@@H](C(N)=O)NC(=O)[C@H](C(C)C)NC(=O)[C@H](C)NC(=O)[C@H](Cc2cnc[nH]2)NC1=O`, the result in assay [1], in assay [2], in assay [3], in assay [4] and in assay [5] was inactive.

On to `CCc1cc(C(N)=O)ccc1-n1nc(C(C)C)c2c(-n3cnc(-c4cnn(C)c4)c3)ccnc21`, for which the AC50 in assay [1] was 1.86 µM (active); in assay [2], 3.72 µM (active); in assay [3], 1.86 µM (active); in assay [4] it was 3.32 µM (active). Besides, in assay [5], the IC50 is 3.32 µM (active).

For `C=CC(=O)Nc1cccc(Oc2nc(Nc3ccc(N4CCN(C)CC4)cc3)nc3ccsc23)c1`, the AC50 in assay [1] is 8.33 µM (active); in assay [2] it was 13.2 µM (active); in assay [3], 9.34 µM (active); in assay [4] it was 10.5 µM (active). In addition, the IC50 in assay [5] is 0.59 µM (active).

For `CN1CC[C@@H](NC(=O)Nc2ccc(C#N)cc2)C[C@@H]1c1nc2ccccc2[nH]1`, the molecule was called inactive in assay [1], in assay [2], in assay [3], in assay [4] and in assay [5].

Regarding `COc1cc2c(Oc3ccc4[nH]c(C)cc4c3F)ccnc2cc1OCC1(N)CC1`, the AC50 in assay [1] was 3.32 µM (active); in assay [2], 2.95 µM (active); in assay [3], 2.95 µM (active); in assay [4], 5.9 µM (active). Moreover, the IC50 in assay [5] is 16.6 µM (active).

Consider `Cc1ccc(NC(=O)c2ccc(CN3CC[C@H](N(C)C)C3)c(C(F)(F)F)c2)cc1Nc1nccc(-c2cncnc2)n1`, for which the AC50 in assay [1] is 10.2 µM (active); in assay [2] it was 14.4 µM (active); in assay [3], 16.2 µM (active); in assay [4] it was 11.5 µM (active). Moreover, the outcome in assay [5] was inactive.

`CN(C)Cc1ccc(S(=O)(=O)n2ccc(/C=C/C(=O)NO)c2)cc1`: the AC50 in assay [1] is 9.34 µM (active); in assay [2], 5.9 µM (active); in assay [3] it was 6.61 µM (active); in assay [4], 9.34 µM (active). Also, the IC50 in assay [5] is 7.42 µM (active).

Consider `c1ccc2c(-c3cnn4cc(-c5ccc(OCCN6CCOCC6)cc5)cnc34)ccnc2c1`, for which the AC50 in assay [1] was 12.9 µM (active); in assay [2] it was 14.4 µM (active); in assay [3], 9.1 µM (active); in assay [4], 10.2 µM (active). Moreover, the molecule was classed as inactive in assay [5].

As for `CCCCNc1ncc2c(-c3ccc(F)cc3)nn(CC3CCC(N)CC3)c2n1` (stereo not given), the AC50 is 8.11 µM (active) in assay [1], 8.11 µM (active) in assay [2], 5.12 µM (active) in assay [3] and 8.11 µM (active) in assay [4]. The IC50 in assay [5] is 7.23 µM (active).

As for `O=C(O)CCCCN(CCc1ccccc1OCc1ccc(CCc2ccccc2)cc1)Cc1ccc(C(=O)O)cc1`, the molecule was classed as inactive in assay [1], in assay [2], in assay [3], in assay [4] and in assay [5].

Turning to `O=C1NC(=O)C(c2cnc3ccccn23)=C1c1cn2c3c(cc(F)cc13)CN(C(=O)N1CCCCC1)CC2`, the concentration at half-maximal activity (AC50) in assay [1] was 1.86 µM (active); in assay [2] it was 16.6 µM (active); in assay [3] it was 18.6 µM (active); in assay [4], 20.9 µM (active). In addition, the IC50 in assay [5] was 20.9 µM (active).

Consider `O=C(O)CNC(=O)c1nc(Cl)c2ccccc2c1O`, for which the result in assay [1], in assay [2], in assay [3], in assay [4] and in assay [5] was inactive.

Consider `Cc1c(-c2c(-c3ccc(F)o3)sc3ncnc(O[C@@H](Cc4ccccc4OCc4ccnn4CC(F)(F)F)C(=O)O)c23)ccc(OCCN2CCN(C)CC2)c1Cl`, for which the AC50 is 0.295 µM (active) in assay [1], 6.61 µM (active) in assay [2], 0.132 µM (active) in assay [3] and 3.32 µM (active) in assay [4]. The IC50 in assay [5] was 1.32 µM (active).

In the case of `CCc1cccc2c3c([nH]c12)[C@@](CC)(CC(=O)O)OCC3`, the call in assay [1], in assay [2], in assay [3], in assay [4] and in assay [5] was inactive.

As to `CCOc1ccc(-n2c([C@@H](C)N(Cc3cccnc3)C(=O)Cc3ccc(F)c(C(F)(F)F)c3)nc3ncccc3c2=O)cc1`, the molecule was classed as inactive in assay [1], in assay [2], in assay [3], in assay [4] and in assay [5].

For the molecule `C=CCNC1=C2CC(C)CC(OC)C(O)C(C)/C=C(\C)C(OC(N)=O)C(OC)/C=C/C=C(\C)C(=O)NC(=CC1=O)C2=O` (stereo not given), the AC50 in assay [1] was 0.59 µM (active); in assay [2] it was 1.66 µM (active); in assay [3] it was 4.68 µM (active); in assay [4] it was 0.525 µM (active). The IC50 in assay [5] was 3.72 µM (active).

Turning to `OC1CCC([C@H](O)C[C@H]2c3c(F)cccc3-c3cncn32)CC1` (stereo not given in full), the molecule was called inactive in assay [1], in assay [2], in assay [3], in assay [4] and in assay [5].

Broadly, the AC50 is the midpoint of the concentration-response curve, whichever way the signal moves. As a reminder, the IC50 is the concentration that inhibits the measured activity by half.
